A structure can be active in one record and inactive in another. Calls of active or inactive are those of the source. Calls come from the whole dose curve; as a rule, active = well fitted activation curve with a large enough effect; inconclusive = small, poorly fitted or top-dose-only effect; inactive = no such curve, though single readings can be large or run the other way.
test: Confirmatory qHTS for Identification of Small Molecule Activators of Huntingtin-Antisense Promoter Activity; conditions: HEK293 HTT-AS promoter firefly luciferase reporter, 24 h; series mostly up to 57.5 µM
How it was run: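 HEK293 luciferase reporter cells, 2,500/well, cultured 24 h, then exposed to compounds at up to 57.5 uM final for 24 h at 37C. Firefly luciferase luminescence read; normalized to vehicle (0%) and zero RLU (-100%).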
Potency is the fitted concentration of half-maximal effect.

Potency, inactive:
CCCCC(CC)CNC(=O)Cc1ccc(-n2c(=O)[nH]c3ccccc3c2=O)cc1 (centres undefined)
CCOC(=O)c1cnc2ccc(OC)cc2c1Nc1ccc(OCc2ccccc2Cl)cc1
CCc1ccc(-n2nc(C)c3c(C(=O)Nc4cccc(C(F)(F)F)c4)cc(C)nc32)cc1
CCSc1ncc(Cl)c(C(=O)Nc2ccc(S(=O)(=O)N3CCCCC3)cc2)n1
Cc1cccc(CNC(=O)C2CCN(S(=O)(=O)c3ccc4c(c3)CCCN4C(=O)C3CCC3)CC2)c1
Cc1cccc(NC(=O)c2cnn(-c3ccccc3)c2-n2cccc2)c1C
CC=C1NC(=O)[C@H]2CSSCCC=C[C@H](CC(=O)N[C@H](C(C)C)C(=O)N2)OC(=O)[C@H](C(C)C)NC1=O
Cc1oc(-c2ccc(Cl)cc2)nc1CN1CCCC(C(=O)NCCc2ccccc2)C1 (centres undefined)
CCOc1ccc(C(=O)NCc2ccc3c(c2)CCN3C(=O)c2ccccc2)cc1
COc1ccc(C(=O)NCC(c2cccnc2)N2CCN(c3ccc(F)cc3)CC2)cc1 (centres undefined)
COc1ccccc1N1CCN(C(CNC(=O)C(=O)NCc2cccnc2)c2cccnc2)CC1 (centres undefined)
Cc1ccc(NC(=O)C2CCCN2S(=O)(=O)c2cccc3nsnc23)cc1Cl (centres undefined)
COc1ccc(NC(=O)c2ccc(-c3nc(CSc4ccccc4)c(C)o3)cc2)cc1OC
O=C(c1ccc2c(c1)CCN2S(=O)(=O)c1ccc(Cl)cc1)N1CCN(c2ccc(F)cc2)CC1
COc1ccc(-c2nnc(C3CCN(C(=O)c4ccccc4F)CC3)o2)cc1
O=C(NCc1cccc(Cl)c1)C1CCCN(c2nn3cc(-c4ccc(F)cc4)nc3s2)C1 (centres undefined)
Cc1cccc(-n2nc(C)c(C(=O)Nc3cc(C)ccc3C)c2-n2cccc2)c1
CC(C)(C)C(=O)NCCc1nc2ccccc2n1CCCCOc1ccccc1
CCOc1ccc(-c2cc(C)n3nc(C(=O)Nc4ccc(C)c(C)c4)cc3n2)cc1
CCOC(=O)C1CCCN(C(=O)Cn2c(=O)cc(C)c3c(C)nn(C)c32)C1 (centres undefined)
CCc1cccc(C)c1NC(=O)COCc1cc(-c2ccc3c(c2)OCO3)on1
Cc1c(NS(C)(=O)=O)cccc1-c1nc2ccccc2s1
CCn1c(CN2CCCCC2)nc2cc(NC(=O)c3ccc([N+](=O)[O-])cc3)ccc21
CCN(C(=O)C1CCC(CNS(=O)(=O)c2cccc3nsnc23)CC1)c1ccccc1 (centres undefined)
COc1ccc(NC(=O)c2ccc(-c3nc(CSc4ccc(C)cc4)c(C)o3)cc2)cc1Cl
CCC1=Nc2cc(C(=O)NC3CCCC3)ccc2Sc2ccc(Cl)cc21
Cc1ccc(C(=O)Nc2ccc(F)cc2)cc1S(=O)(=O)N1CCCCCC1
CCCOc1ccc(C(=O)Nc2ccc(-c3cc4ccccc4oc3=O)c(C)c2)cc1
Cc1ccc(C)c(OCCCC(C)(C)C(=O)O)c1
CCOc1ccccc1NC(=O)c1ccc(F)c(S(=O)(=O)N2CCN(c3ccc(F)cc3)CC2)c1
Cn1c(CN2CCCCC2)nc2cc(NC(=O)c3ccc(Cl)cc3)ccc21
CCc1ccc(OCC2c3cc(OC)c(OC)cc3CCN2C(=O)COc2ccccc2)cc1 (centres undefined)
CCOC(=O)C1=C(CN2CCN(c3ccc(OC)cc3)CC2)NC(=O)NC1c1ccc(OC)cc1 (centres undefined)
Cc1cc(N2CCCCC2)nc2ccc(NC(=O)/C=C/c3ccc(OC(C)C)cc3)cc12
CCCCOc1ccc(CNC(=O)c2cc3n(n2)CCCN(Cc2ccc(C)cc2)C3=O)cc1
CC(=O)N1CCCc2cc(S(=O)(=O)N(C)CC(=O)Nc3ccc(Cl)cc3C)ccc21

Potency, 19 µM (active) and inactive:
O=C(CCCCCCC(=O)Nc1ccccc1)NO

Potency, active:
COc1cccc(-c2cn3c(n2)sc2cc(C(=O)NCc4cccs4)ccc23)c1 8.49 µM
O=C(NCc1ccccc1)c1cc2ccc3cccnc3c2[nH]1 2.13 µM

Reference: PubChem BioAssay AID1508622 (National Center for Advancing Translational Sciences (NCATS), 2021)
